# Coupling enz – qHTS Assay for Inhibitors of Fructose-1,6-bisphosphate Aldolase from Giardia Lamblia: Coupling assay counterscreen; coupling enzyme system counterscreen, AmpLite Red fluorescence; activity change, negative = inhibition, % at 58.2 µM, hits read low; 290,000 tested, 0.67% active; AID 2472, 2010; in the data active means activity change below about -30%
#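 First, compound is pin-transferred into glyceraldehyde-3-phosphate coupling-enzyme reagent at 57.5 uM final and held 10 min at RT. Next, substrate, coupling system and AmpLite Red are added. After 20 min RT, fluorescence (525/598 nm) is read.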
# PLK1 PBD block – qHTS for Inhibitors of PLK1-PDB (polo-like kinase 1 - polo-box domain): Primary Screen. 360,000 tested, 2.8% active. Plk1 PBD binding of FITC phosphopeptide, fluorescence polarization. Serine/threonine-protein kinase PLK1 (Homo sapiens), P53350. Potency, µM, without a hit: max response, negative = inhibition, hits mostly inhibitors; further: potency means the concentration at half of the fitted maximal effect; series mostly up to about 57 µM; nearly all actives have a fitted effect of over 65% in size
# GALK inh – qHTS Assay for Inhibitors of Human Galactokinase (GALK) | AID 1868, 2009 | Purified GALK, Kinase-Glo residual ATP luminescence | 270,000 tested, 0.007% active | Potency, µM (top dose mostly 57.5 µM), without a hit: top-dose activity change, negative = inhibition, actives largely listed as inhibitors | P51570; further: potency means the concentration at half of the fitted maximal effect
#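 ATP-depletion format; final 35 uM ATP, 100 uM D-galactose, 5 nM enzyme; pH 8.0 HEPES/Mg2+ buffer; 60 min RT; luminescence read 10 min after detection reagent.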
# USP2a block – qHTS Assay for Inhibitors of Ubiquitin-specific Protease USP2a Using CHOP2 as the Reporter. Ubiquitin carboxyl-terminal hydrolase 2 (Homo sapiens), O75604. USP2 core, Ub-CHOP2 coupled fluorogenic reporter, 485/531. Potency, µM (titrated, usually from 38.3 µM), for the others: top-dose activity change, negative = inhibition, usual class: inhibitors. 330,000 tested, 0.01% active. AID 463254, 2010;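 further: potency means the concentration at half of the fitted maximal effect; plate controls were DMSO wells for no effect and full inhibition by NEM control for full effect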
# Target sequence (O75604 whole entry, looked up): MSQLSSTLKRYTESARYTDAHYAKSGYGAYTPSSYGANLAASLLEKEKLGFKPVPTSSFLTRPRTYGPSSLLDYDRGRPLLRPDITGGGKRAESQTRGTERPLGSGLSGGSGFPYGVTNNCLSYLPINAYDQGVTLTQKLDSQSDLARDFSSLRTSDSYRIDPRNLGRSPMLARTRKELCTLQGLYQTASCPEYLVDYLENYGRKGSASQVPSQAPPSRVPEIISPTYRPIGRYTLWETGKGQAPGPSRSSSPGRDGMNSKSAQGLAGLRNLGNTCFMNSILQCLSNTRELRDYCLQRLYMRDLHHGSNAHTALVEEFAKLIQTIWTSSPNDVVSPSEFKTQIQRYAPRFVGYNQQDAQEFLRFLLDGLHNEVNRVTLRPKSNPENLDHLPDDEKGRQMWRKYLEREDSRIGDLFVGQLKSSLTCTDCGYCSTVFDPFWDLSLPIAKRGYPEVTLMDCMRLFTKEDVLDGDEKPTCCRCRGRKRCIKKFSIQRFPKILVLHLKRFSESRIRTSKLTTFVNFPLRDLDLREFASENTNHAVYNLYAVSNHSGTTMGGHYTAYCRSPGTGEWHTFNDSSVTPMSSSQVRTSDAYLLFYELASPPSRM
#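 USP2 core (10nM final) preincubated 30min RT with compound in 20mM Tris-HCl pH 8.0, 2mM CaCl2, 2mM beta-mercaptoethanol, 0.05% CHAPS; 25nM Ub-CHOP2 plus 25nM reporter substrate added, fluorescence (Ex485/Em531) read after 60min.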
# USP1 inh – Inhibitors of USP1/UAF1: Primary Screen; Potency, µM (titrated, usually from 57.1 µM), inactives show top-dose activity change, negative = inhibition, hits mostly inhibitors; AID 743255, 2014; 390,000 tested, 0.23% active; Ubiquitin carboxyl-terminal hydrolase 1 (Homo sapiens), O94782; recombinant USP1/UAF1, Ub-Rhodamine cleavage fluorescence; further: potency means the concentration at half of the fitted maximal effect; nearly all actives have a fitted effect of over 60% in size
#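 In this screen, compounds sit with the deubiquitinase complex (1nM) for 15 min at room temperature before Ub-Rho is added at 150nM final. Fluorescence rise is then followed for 6 reads every 60 seconds.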
# VDR inh – Inhibitors of the vitamin D receptor (VDR): qHTS; Vitamin D3 receptor (Homo sapiens), P11473; VDR-SRC2-3 peptide fluorescence polarization, 2 h; Potency, µM, without a hit: max response, negative = inhibition, hits mostly inhibitors; 400,000 tested, 0.93% active; AID 504847, 2011; further: potency means the concentration at half of the fitted maximal effect
#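 Fluorescence polarization assay of small-molecule disruption of VDR binding to coregulator peptide SRC2-3. Compounds and controls pin-transferred, then read after 2 h incubation at ambient room temperature.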
# An asterisk follows results filed as active; ? = inconclusive; nt = no result shown. An excerpt weighted towards active compounds, which were near 3.2% of everything screened. Unless noted, the call rests on the fitted dose curve; in most records, active means well fitted curve in the direction sought with a large enough effect; inconclusive means small, poorly fitted or top-dose-only effect, or another doubt; inactive means no such curve, though single readings can be large; an effect the other way counts as inactive or inconclusive. Unless noted, on the % scale 0 is the no-effect control and ±100 the full control effect.
SMILES,Coupling enz,PLK1 PBD block,GALK inh,USP2a block,USP1 inh,VDR inh
CCc1ccccc1N1CC(C(=O)Nc2cc(S(=O)(=O)N3CCCC3)ccc2Cl)CC1=O (centres undefined),nt,-9%,nt,2%,-9%,13%
Nc1c(C(=O)NCc2cccnc2)sc(=S)n1-c1ccccc1,-7,17µM*,0%,0%,-7%,?
c1ccc(Nc2nc(N3CCCCC3)nc(N3CCCCC3)n2)cc1,0,21µM*,0%,0%,-30%,-14%
CC(=O)N1CC23C=CC(CC2CC12CCCCCC2)O3 (centres undefined),5,8.4µM*,-3%,6%,-8%,?
CCOC(=O)c1c(NC(=O)c2cc(-c3ccc(Cl)cc3)on2)sc(C)c1C,nt,nt,nt,nt,-24%,-16%
CC(C)Oc1ccc(CNC(=O)Cn2c(=O)c3cccn3c3cccnc32)cc1,nt,-14%,1%,1%,-18%,-3%
Cc1cnnn1-c1ccc(C(=O)CCl)cc1,nt,3.8µM*,-1%,-2%,-9%,-23%
Cc1cc2c3c(c1C)C(=O)C(=O)N3C(C)(C)CC2C (centres undefined),1,-1%,0%,0%,-11%,-15%
Clc1ccc(-c2c[n+](Cc3ccc(Cl)c(Cl)c3)c3n2CCC3)cc1,-1,nt,-1%,5%,nt,nt
CC[C@@H]1C(c2cccc(Cl)c2)=NN(c2ccc(Br)cc2)[C@H]1C(=O)N1CCOC1=O,-3,-9%,nt,0%,-5%,-18%
CCCC1CCc2c(sc(N)c2C(N)=O)C1 (centres undefined),-1,27µM*,3%,4%,-23%,?
COCCNc1nc2ccccc2nc1NS(=O)(=O)c1ccc(C)cc1C,5,-5%,-2%,3%,-10%,5%
CC(C(=O)Nc1ccccc1F)N1CCN(S(=O)(=O)c2ccc(C(F)(F)F)cc2)CC1 (centres undefined),nt,0%,nt,2%,-16%,-2%
N=C1S/C(=C\c2cn[nH]c2-c2ccc(F)cc2)C(=O)N1c1ccccc1F,6,27µM*,-2%,4%,-6%,-20%
O=C1/C(=C/c2ccc(O)c(O)c2)SC(=S)N1Nc1ccccc1,-4,8%,-3%,-1%,?,12%
O=C(CSc1ccc2ccccc2n1)NCc1ccc2c(c1)OCO2,1,24µM*,0%,5%,-11%,-20%
CCN(CC)S(=O)(=O)c1cccc(C(=O)OCC(=O)Nc2ccccc2OC(F)F)c1,0,-6%,-1%,3%,-10%,-14%
O=[N+]([O-])c1ccc(Cl)cc1CNc1ccc(F)c(F)c1,0,-3%,0%,1%,-18%,-6%
CC(C)(C)c1ccc2c(c1)C(=O)c1ccccc1C2=O,6,2%,0%,1%,-22%,-23%
CCCCc1c(O)nc(SCC(=O)c2ccccc2)n(-c2ccccc2OC)c1=O,6,-1%,4%,-1%,-14%,16%
COc1ccc(CNC(=O)CN2C(=O)COc3ccc(S(=O)(=O)N4CCC(C)CC4)cc32)cc1,3,30µM*,11%,-2%,-26%,-8%
S=C(NCc1ccco1)Nc1ccc(Oc2ccccc2)cc1,2,17µM*,5%,-6%,-21%,-14%
COc1ccccc1-c1nnc(SCC(=O)NC2CCCCC2)o1,5,27µM*,-2%,2%,-2%,?
Cc1ccc(-c2ccc(/C=C3/NC(=O)NC3=O)o2)cc1[N+](=O)[O-],0,-6%,0%,2%,-7%,8%
C=CCn1c(SCC(=O)c2c(N)n(C3CC3)c(=O)[nH]c2=O)nnc1-c1ccccc1OC,nt,-4%,nt,2%,2%,-17%
SMILES,Coupling enz,PLK1 PBD block,GALK inh,USP2a block,USP1 inh,VDR inh
Cc1cc(S(=O)(=O)NC2CCCCC2)ccc1-n1cnnn1,6,2%,5%,2%,-12%,?
Cc1nc2nc(C)c(CCC(=O)NCc3ccccc3)c(C)n2n1,nt,nt,nt,nt,-6%,-10%
Cc1cccc(NCc2ccc(O)c3ncccc23)c1C,-3,6µM*,-1%,-2%,-14%,?
Cc1cc(Br)ccc1OCCCCNC(C)(C)C,3,27µM*,0%,2%,-16%,?
O=C1C(=O)c2ccccc2C(O)=C1c1cccc([N+](=O)[O-])c1,-13,27µM*,0%,5%,-10%,-16%
CCOC(=O)c1c(NC(=O)c2cc(CC)on2)sc(C)c1C,nt,nt,nt,nt,?,79µM*
COc1cc(OC)cc(C(=O)Nc2cc(C)on2)c1,-1,-8%,-2%,-1%,-20%,-29%
CC(=O)NC(=S)NNC(=O)CCc1ccccc1,3,?,-3%,-1%,-5%,-6%
COCCN1C(=O)N[C@@H](c2cccc(C(F)(F)F)c2)C(C(=O)OC)=C1C,2,30µM*,nt,nt,2%,?
COc1ccccc1Oc1ccc2c(c1)C(=O)N(c1ccccc1)C2=O,0,-6%,0%,-2%,-20%,11%
CC(=O)Nc1ccc(S(=O)(=O)Nc2nnc(Cc3ccc(Cl)cc3)s2)cc1,10,27µM*,-3%,0%,-20%,-14%
N#C/C(=C\c1cc(Br)c(O)c(Br)c1)c1nc2ccccc2c(=O)[nH]1,nt,nt,nt,nt,28µM*,-12%
c1ccc(Nc2ccccn2)cc1,3,24µM*,-5%,2%,-17%,?
Cc1cc(N)ccc1N1CCCC1,-23,?,-4%,-18%,?,71µM*
CC(C)(C)c1csc(NC(=O)CSc2nc3ccccc3c(=O)[nH]2)n1,0,?,5%,-2%,-1%,-7%
Cc1cc(C)c(S(C)(=O)=O)c(Oc2ccc(F)cc2)n1,1,-9%,nt,2%,-11%,-23%
N#CC1=C2SCN(Cc3ccco3)CN2C(=O)CC1c1cccc2ccccc12 (centres undefined),-17,24µM*,0%,-1%,-10%,?
CC(C)CS(=O)(=O)C1=NSC2=NC(=O)/C(=C\c3ccc(OC(=O)c4ccco4)cc3)C(=N)N21,nt,24µM*,-27%,-1%,?,?

# Screens: PubChem, National Center for Advancing Translational Sciences (NCATS)
